PLK1 PBD block: inhibitors of human PLK1 polo-box domain binding | Plk1 PBD binding of FITC phosphopeptide, fluorescence polarization | Potency, µM, for inactives: max response, negative = inhibition, most hits filed as inhibitors | 360,000 tested, 2.8% active | P53350; note: series mostly up to about 57 µM; nearly all actives have a fitted effect of over 65% in size
KAT2A inh: blocks human GCN5L2 histone acetyltransferase | 390,000 tested, 0.21% active | Potency, µM (series often up to 58.9 µM), for inactives: top-dose activity change, negative = inhibition, hits mostly inhibitors | GCN5L2 HAT assay, ThioGlo1 CoA-SH fluorescence
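Preincubate 20nM GCN5L2 with compound 15 min, RT → add 50uM ThioGlo1 + 75uM H3(1-25) + 70uM acetyl-CoA → read fluorescence 0 and 20 min. Primary qHTS; fluorescent artifacts likely.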
TDP1 inh: inhibitors of human tyrosyl-DNA phosphodiesterase TDP1. AID 485290. 350,000 tested, 0.28% active. Potency, µM (series often up to 130 µM), for the others: at the top dose activity change, negative = inhibition, usual class: inhibitors. recombinant TDP1, AlphaScreen DNA substrate cleavage. Q9NUW8; note: nearly all actives have a fitted effect of over 40% in size
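Signal: AlphaScreen proximity between streptavidin donor and anti-FITC acceptor beads on intact substrate. Reaction: Tdp1 1 nM, substrate 15 nM final, 5 min RT after 15 min compound preincubation.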
TDP1 cell CPT: growth inhibition of DT40 Tdp1-/-;hTDP1 cells with camptothecin (screen for TDP1 inhibitors) | chicken DT40 Tdp1-/-;hTDP1 cells + 20 nM CPT, ATP luminescence, 48 h | Potency, µM (top dose mostly 46.2 µM), inactives show top-dose activity change, negative = growth inhibition, actives largely listed as inhibitors | 420,000 tested, 12% active | AID 686979; note: nearly all actives have a fitted effect of over 55% in size
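Cell growth measured by CellTiter-Glo luminescence after a minimum 48 h, 37 C compound exposure with 20 nM CPT in Tdp1-knockout DT40 cells stably expressing hTDP1, seeded 400/well; qHTS titration format.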
VDR inh: vitamin D3 receptor (human) inhibition. 400,000 tested, 0.93% active. AID 504847. Potency, µM, for inactives: max response, negative = inhibition, usual class: inhibitors. VDR-SRC2-3 peptide fluorescence polarization, 2 h
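Inhibition of the VDR/SRC2-3 peptide interaction is quantified by fluorescence polarization. Compounds (23 nl, pintool) incubate with the reagents for 2 hours at ambient room temperature.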
DT40 TDP1 no CPT: qHTS for Inhibitors of human tyrosyl-DNA phosphodiesterase 1 (TDP1): qHTS in cells in absence of CPT | DT40 Tdp1-/- hTDP1 cells, no CPT, ATP luminescence, 48 h | Potency, µM (highest dose often 46.2 µM), for the others: at the highest dose activity change, negative = growth inhibition, hits mostly inhibitors | 420,000 tested, 15% active; note: nearly all actives have a fitted effect of over 55% in size
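Compound effects on proliferation are scored in DT40 Tdp1-/-;hTDP1 cells in the absence of CPT. ATP levels (CellTiter-Glo luminescence) are recorded after a ≥48 hr, 37 °C incubation.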
Numbers without * were called inactive; u = inconclusive; x = no result shown; [ ] = another dose, or the depositor's remark. Hits are enriched below; roughly 18% of the tested compounds scored in any of these assays. Calls come from the whole dose curve; as a rule, active = well fitted curve in the direction sought with a large enough effect; inconclusive = small, poorly fitted or top-dose-only effect, or another doubt; inactive = no such curve, though single readings can be large; an effect the other way counts as inactive or inconclusive. % is set by controls: 0 for no effect and ±100 for the full control effect; potency is the fitted concentration of half-maximal effect.

SMILES	PLK1 PBD block	KAT2A inh	TDP1 inh	TDP1 cell CPT	VDR inh	DT40 TDP1 no CPT
Cc1ccc2oc(=O)c(/C=C(\O)C(C)(C)C)nc2c1	5%	-9%	8%	-13%	19%	-6%
COc1cccc(C2CC(=O)Nc3cc4c(cc32)OCCO4)c1OC (stereo not given)	x	-7%	5%	21µM*	-17%	18µM*
O=C(N/N=C/C=C\c1ccccc1[N+](=O)[O-])c1cc(-c2ccccc2)nc2ccccc12	-11%	-4%	0%	23µM*	-19%	15µM*
COc1ccc(Cl)cc1N1Cc2ccccc2C1	-10%	-4%	-2%	-28%	-7%	-11%
CSc1ncccc1C(=O)OCc1ccc([N+](=O)[O-])cc1	-19%	-14%	3%	4%	20%	u
CCOc1ccc(OCC)c(NC(=O)Cn2nc(CC)n3c(cc4sccc43)c2=O)c1	x	2%	0%	u	-4%	u
Cc1nc2scc(-c3cccs3)c2c(=O)o1	-6%	u	3%	-4%	9%	-6%
O=C(NCc1cccnc1)C1Cc2c(-c3ccc(Cl)cc3)ccnc2O1 (stereo not given)	3%	x	x	5.8µM*	x	8.2µM*
OC1(c2ccc(Cl)cc2)CCN(Cc2cn[nH]c2-c2ccccc2)CC1	5%	-3%	9%	16µM*	1%	15µM*
O=C(NN1C(=O)c2ccccc2NC1c1ccc([N+](=O)[O-])o1)c1ccc([N+](=O)[O-])cc1 (stereo not given)	-11%	-1%	2%	18µM*	-2%	8.2µM*
O=C1CCN(Cc2nc(-c3ccc(Cl)cc3)no2)CCN1	1%	-1%	0%	u	5%	u
C=C(C)COc1ccc(-c2[nH]ncc2Oc2cccc(OC)c2)c(O)c1	4%	-20%	4%	u	6%	13µM*
Cn1c(=O)c(-c2cccs2)nc2cnc(N3CCNCC3)nc21	x	u	x	-21%	-3%	-26%
CSc1ncc(C(=O)Nc2c(C)cccc2C)c(-c2ccccc2)n1	x	-3%	0%	-11%	11%	-15%
CCCC(=O)Nc1ccc(-c2csc(-c3cccnc3)n2)cc1	u	4%	3%	u	-10%	16µM*
Cc1cc(C)c(C)c(S(=O)(=O)NC2CCN(Cc3ccccc3)CC2)c1C	1%	3%	0%	u	7%	u
COc1ccc(OC)c(NC(=O)N2c3ccccc3Sc3ccccc32)c1	x	-1%	x	18µM*	-6%	u
CC(=O)C1=C(O)CC(C)(C)CC1=NCCc1nc2ccccc2[nH]1	1%	7%	3%	-15%	-5%	-20%
COc1cc(-c2nc(Cn3nnc(C(=O)Nc4ccc(C)cc4C)c3C)c(C)o2)cc(OC)c1OC	x	-7%	3%	u	-21%	21µM*
CCc1ccc(NC(=O)Cn2c3[n+](c4c(F)c(F)ccc42)CCCCC3)cc1	-4%	-5%	7%	2.6µM*	5%	5.8µM*
CCC(CC)c1nn2c(=O)cc(COc3ccc(NC(=O)c4cccc(C)c4)cc3)nc2s1	x	-1%	6%	1%	0%	u
Cc1cc(-c2ccc(Cl)cc2Cl)c(C#N)c(=O)[nH]1	17µM*	0%	4%	u	u	u
COc1ccc2[nH]c3c(c2c1)CCN1C(=O)C(CC(=O)NCCN2CCOCC2)C[C@H](C(=O)N2CCCCC2)[C@@]31C (stereo not given in full)	-15%	3%	0%[56.1 µM]	-6%	7%	-15%
CC(=O)OCC(NC(=O)C(CCCCNC(=O)OCc1ccccc1)NC(=O)OC(C)(C)C)C1OC(n2ccc(=O)[nH]c2=O)C(OC(C)=O)C1OC(C)=O (stereo not given)	x	x	u	x	5%	x
O=S(=O)(c1ccc(Cl)c(Cl)c1)c1snnc1-c1ccccc1	-31%	0%	2%	2.6µM*	u	3.3µM*
SMILES	PLK1 PBD block	KAT2A inh	TDP1 inh	TDP1 cell CPT	VDR inh	DT40 TDP1 no CPT
Cc1ccccc1CN1CCNC(=O)C1CC(=O)NC1CCCCCCC1 (stereo not given)	-12%	-2%	3%	u	17%	-23%
Fc1cccc(Cl)c1-c1nnc2ccc3ccccc3n12	-18%	-2%	5%	26µM*	4%	10µM*
CCn1cc(C(=O)NCc2ccc(Cl)cc2)c(=O)c2cc(S(=O)(=O)N(C)C)ccc21	-2%	-6%	x	u	-7%	21µM*
CC(=O)NC(c1ccccc1)c1nc(-c2cccc(CO)c2)cs1 (stereo not given)	3%	x	x	-19%	x	-10%
c1ccc(CN2CCN(c3nc(-c4ccccc4)nc4ccccc34)CC2)cc1	2%	0%	9%	u	1%	u
COc1ccc(CCNC(=O)Cn2c(=O)nc(-c3ccccc3)c3ccccc32)cc1OC	x	11%	4%	-10%	6%	-25%
OC(CNC1CCCC1)COc1ccc(-c2ccccc2)cc1 (stereo not given)	-10%	-8%	3%	u	-4%	u
CCOc1ccc(NC(=O)C(CC)n2c(=O)c(-c3ccccc3NC(C)=O)nc3ccccc32)cc1 (stereo not given)	x	1%	3%	18µM*	-2%	u
COC(=O)[C@@H]1CC[C@H](C)[C@@H](c2ccc(C)cc2)N1C(=O)c1ccc(/C=N\O[C@@H](C)CN2CCCc3nc(C)c(C)cc32)cc1	x	x	12%[21 µM]	x	x	x
Cc1ccc(C)c(N(C)C(=O)C2CCN(S(=O)(=O)c3cccc4nsnc34)CC2)c1	x	-1%	-2%	16µM*	-3%	13µM*
Cc1ccc(-n2ncc(C(=O)NCCN3CCN(C)CC3)c2C2CCN(C(=O)OC(C)(C)C)CC2)cc1	x	u	5%	u	-11%	u
CCc1nn(-c2ccccc2)c2c1-c1cc(OC)c(OC)cc1C1(N2)C(=O)Nc2ccccc21 (stereo not given)	-1%	0%	2%	u	6%	u
CN1CCN(c2ccc(Nc3c4ccccc4nc4ccccc34)cc2)CC1	x	-5%	21%	x	-4%	x
Cc1cc[n+](CC(=O)c2ccc3c(c2)OCCO3)cc1	-16%	-20%	3%	31%	4%	-6%
Cc1nn(-c2ccc(N3CCCC3)nn2)c(C)c1CCC(=O)N1CCN(c2ccccc2)CC1	x	0%	1%	u	1%	u
CCN(CC)CC(=O)Nc1ccc(-c2ccc(NC(=O)CN(CC)CC)c(OC)c2)cc1OC	-24%	3%	0%	13µM*	3%	9.2µM*
Cc1cc(C(=O)N/N=C/c2ccc(N(C)C)o2)cs1	-14%	-17%	-7%	23µM*	u	16µM*
COCCNC(=O)/C(C#N)=C/c1c(N2CCCCCC2)nc2ccccn2c1=O	6%	-9%	x	-11%	-9%	u
